FPR binder: binds the human formylpeptide receptor FPR. 0.74% of 24,000 active. inhibition, % (test concentration not listed). FPR-expressing cells, fluorescent ligand binding, flow cytometry. AID 440;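 note: 0% = buffer wells and 100% = receptor blocker peptide wells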
Target sequence (P21462 whole entry, looked up): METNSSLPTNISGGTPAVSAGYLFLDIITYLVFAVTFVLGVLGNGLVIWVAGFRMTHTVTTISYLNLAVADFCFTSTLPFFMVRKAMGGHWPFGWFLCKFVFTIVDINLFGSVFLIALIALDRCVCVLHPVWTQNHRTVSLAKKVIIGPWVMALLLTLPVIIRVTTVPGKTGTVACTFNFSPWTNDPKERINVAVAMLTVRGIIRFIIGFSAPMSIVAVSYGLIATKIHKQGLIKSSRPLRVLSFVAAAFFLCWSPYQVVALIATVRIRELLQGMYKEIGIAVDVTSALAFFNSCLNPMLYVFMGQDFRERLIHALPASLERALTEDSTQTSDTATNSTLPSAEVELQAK
Autofluor Jurkat: autofluorescence counter-screen for VLA-4 integrin assays | Jurkat cells, compound autofluorescence, flow cytometry; hits give high values; 1 = vehicle-only cell background | fluorescence ratio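 (tested at 10 µM compound in the well)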 | 0.61% of 24,000 active | AID 576;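 active = fluorescence ratio above 2.44, which is 1 plus 3 SD of all ratios; inconclusive = signal too bright to measure linearly, ratio around 10 or more; inactive = fluorescence ratio below 2.44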;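 note: green fluorescence of cells measured with 488 nm excitation and 530 nm emission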
FPRL1 ligand: binds the human formylpeptide receptor-like-1 FPRL1. inhibition, % (no concentration beside the values). AID 441. P25090. 0.3% of 24,000 active. FPRL1-expressing cells, fluorescent ligand binding inhibition, flow cytometry;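 note: 0% = buffer alone and 100% = receptor blocker peptide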
Target sequence (P25090 whole entry, looked up): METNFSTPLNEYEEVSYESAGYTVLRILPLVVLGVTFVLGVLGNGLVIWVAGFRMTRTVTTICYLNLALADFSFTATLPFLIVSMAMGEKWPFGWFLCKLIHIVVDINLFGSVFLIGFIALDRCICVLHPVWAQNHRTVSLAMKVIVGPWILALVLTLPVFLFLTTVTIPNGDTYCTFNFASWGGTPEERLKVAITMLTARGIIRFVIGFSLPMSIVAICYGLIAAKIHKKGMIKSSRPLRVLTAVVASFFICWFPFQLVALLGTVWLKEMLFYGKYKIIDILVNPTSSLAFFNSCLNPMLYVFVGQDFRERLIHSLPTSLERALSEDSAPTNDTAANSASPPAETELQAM
VLA-4 antagonist: inhibitors of LDV-FITC ligand binding to Mn2+-activated human VLA-4 integrin; Jurkat cells, LDV-FITC binding with Mn2+, flow cytometry; 100% = Mn2+-driven binding gain fully reversed; inhibition, % at 10 µM (by protocol); 0.2% of 24,000 active; AID 529;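 active = inhibition above 50%; inconclusive = compound itself fluorescent, judged against control cell fluorescence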;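 note: 0% = Mn2+ stimulated cells lacking compound and 100% = ligand binding without Mn2+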
Proteasome disasm: blocks ATP-dependent breakdown of the yeast 26S proteasome; inhibition of disassembly, % (test concentration not listed); 0.2% of 24,000 active; anti-FLAG beads, GFP-proteasome disassembly, flow cytometry;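 active = inhibition of disassembly above about 33%, limit read from the data; inconclusive = likely self-fluorescent, control bead median signal at least 40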;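 note: plate controls were ATP control with full disassembly for no effect and ATP-gamma-S intact proteasomes for full effect; higher percent means more bead fluorescence retained so stronger block of disassembly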
VLA-4 agonist: allosterically activates the human VLA-4 integrin | Jurkat cells, LDV-FITC binding, flow cytometry | activation, % at 10 µM (by protocol) | 24,000 tested, under 10 active | AID 528;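 active = fluorescent ligand binding to cells raised by more than 40% of the manganese-induced maximum; inconclusive = compound's own fluorescence above 85% of the ligand control signal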;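 note: 0% = ligand binding without compound and 100% = manganese-stimulated maximal binding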
Numbers without * were called inactive; ? = inconclusive; . = no result given. Hits are enriched below; roughly 1.9% of the tested compounds scored in any of these assays. Cut-off read from the data, not from the text of the source, unless noted: active = inhibition above about 30%; inconclusive = no clear call, values can overlap the other calls; inactive = below that.

SMILES | FPR binder | Autofluor Jurkat | FPRL1 ligand | VLA-4 antagonist | Proteasome disasm | VLA-4 agonist
O=C(NC1CCCCC1)C(c1ccco1)N(Cc1cccnc1)C(=O)C1COc2ccccc2O1 (stereo unspecified) | 3.6 | 1 | 3.1 | -21.0 | -2.6 | -3.0
CCC(=O)N1CCc2cc(S(=O)(=O)CCC(=O)O)ccc21 | 0.1 | 1.04 | -2.3 | 11.0 | -1.6 | -1.0
O=C1CCC(c2ccccc2)N1C(=O)c1cccnc1 (stereo unspecified) | 2.9 | 1.02 | 8.9 | ? | -0.5 | ?
CCOC(=O)c1c(NC(=O)C2C3CCC(O3)C2C(=O)O)sc(C)c1-c1ccc(C)cc1 (stereo unspecified) | 46.4* | . | -3.7 | . | . | .
COc1cccc(C2C(C(=O)c3sc(C)nc3C)=C(O)C(=O)N2CCN2CCOCC2)c1 (stereo unspecified) | 1.3 | . | -2.1 | . | . | .
CCCOc1ccc(C2C(C(=O)c3ccco3)=C(O)C(=O)N2CCCn2ccnc2)cc1 (stereo unspecified) | 55.0* | . | -5.1 | . | . | .
CCn1cc(C(=O)NC2CCC(C)CC2)c(=O)c2cc(S(=O)(=O)N3CCCCC3)ccc21 (stereo unspecified) | 32.2* | 1.03 | 0.2 | 0.0 | -1.2 | 5.0
Cn1c(=O)cc(SCC(=O)NCC2CCCO2)c2ccccc21 (stereo unspecified) | 11.0 | 1.04 | 11.0 | 8.0 | -1.7 | -3.0
O=C(Nc1ccccc1)C1=C(O)CC(c2ccco2)CC1=Nc1ccccc1 (stereo unspecified) | -2.3 | 1.45 | -2.3 | 9.0 | 47.4* | -7.0
CCN(CC)c1ccc(-c2c(C#N)c(N)nc(OC)c2C#N)cc1 | -6.0 | 8.16* | -2.3 | ? | 56.7* | ?
CSc1nc2c(c(=O)[nH]1)C(c1ccncc1)C(C(=O)OC(C)C)=C(C)N2 (stereo unspecified) | 3.8 | 1.03 | 1.1 | 6.0 | -0.1 | -1.0
COC(=O)C1CCC(C)(C(=O)Nc2ccccc2)C1(C)C (stereo unspecified) | 7.9 | 0.95 | 1.4 | 3.0 | 0.2 | -2.0
O=C(C1=C(O)C(=O)N(CCc2ccccc2)C1c1cccnc1)c1ccco1 (stereo unspecified) | 29.8 | . | -2.9 | . | . | .
C/C(O)=c1/ccc2cccc3nc(C)nc1c23 | -4.9 | 3.5* | -10.8 | ? | 17.0 | ?
COc1ccc(NC(=O)C2C(=O)NC3(C)CC2c2ccccc2O3)cc1 (stereo unspecified) | 12.5 | 1.05 | 30.1* | -2.0 | -2.1 | 1.0
CC1CCN(c2nc(-c3ccco3)c3c(c2C#N)CC(C)(C)OC3)CC1 | -10.2 | 1.85 | -6.4 | ? | 0.2 | ?
Cn1c2ccccc2c2c(C(=O)O)cn(C3CCCC3)c(=O)c21 | 16.0 | 1.13 | -3.6 | 51.0* | 0.4 | -21.0
CCn1cc(C(=O)NC2CCCC2)c(=O)c2cc(S(=O)(=O)N3CCOCC3)ccc21 | 1.5 | 1.09 | -2.0 | 15.0 | 0.3 | -6.0
COc1ccc(OC)c(C2C=C(c3ccc(C)c(C)c3)Nc3nnnn32)c1 (stereo unspecified) | -9.6 | 3.64* | -1.8 | ? | 1.1 | ?
O=S(=O)(c1ccc2oc(-c3ccncc3)nc2c1)c1ccc2oc(-c3ccncc3)nc2c1 | -5.0 | 1 | -12.0 | -16.0 | 0.8 | 0.5
COc1ccc(C2C(C(=O)c3sc(C)nc3C)=C(O)C(=O)N2CCN(C)C)cc1 (stereo unspecified) | 3.7 | 1.03 | -2.0 | -6.5 | 0.0 | -0.5
CCCc1cc(C(=O)NCC(C)C)no1 | -1.0 | 0.99 | -0.4 | -4.0 | 1.5 | 1.0
N#Cc1c(N)n(CCNC(=O)c2cccs2)c2nc3ccccc3nc12 | -24.7 | 5.34* | -21.5 | ? | 14.7 | ?
CCOc1ccccc1Oc1c(C)oc2cc(OC(=O)c3ccco3)ccc2c1=O | 79.3* | . | -3.5 | . | . | .
CCOC(=O)c1oc2cc(O)ccc2c(=O)c1-c1ccccc1OC | 34.2* | . | 23.5 | . | . | .
SMILES | FPR binder | Autofluor Jurkat | FPRL1 ligand | VLA-4 antagonist | Proteasome disasm | VLA-4 agonist
CCOC(=O)c1oc2cc(O)ccc2c(=O)c1-c1csc(C)n1 | -10.6 | . | -3.0 | . | . | .
COc1ccc(CNC(=O)c2cc(C3CC3)on2)cc1 | 8.8 | 1 | 8.8 | 6.0 | 0.8 | 2.0
NC(=O)c1oc2ccccc2c1NC(=O)c1nc2ccccc2s1 | -4.1 | 5.39* | 3.3 | ? | 9.5 | ?
c1ccc(N2CCN(c3nc4ccccc4n4nnnc34)CC2)cc1 | -32.1 | ? | -24.1 | ? | -3.1 | ?
Cc1ccc(C)c(C(=O)N(Cc2nc(-c3ccc(Cl)cc3)no2)C(C)C)c1 | -6.1 | 1.09 | -7.6 | 17.0 | 2.6 | -4.0
c1ccc(CCNc2nc3ccccc3n3nnnc23)cc1 | 1.0 | 9.24* | -6.3 | ? | 1.2 | ?
COc1ccc(-c2nnc(Nc3nc4c(OC)cccc4s3)o2)c(OC)c1 | 62.1* | 1.13 | 5.5 | 68.0* | -0.8 | 5.0
CC1=C(C(=O)N2CCCCC2)C(c2cccs2)C2=C(CCCC2=O)N1 (stereo unspecified) | -4.9 | 1.08 | 4.9 | -9.0 | 3.3 | 2.0
O=C(Nc1ccc(Nc2ccccc2)cc1)c1ccc(Br)o1 | 17.8 | . | 34.2* | . | . | .
CCOC(=O)N1CCC(NS(=O)(=O)c2cc3c(cc2Cl)NC(=O)CO3)CC1 | -18.8 | 5.09* | -8.1 | ? | 0.1 | ?
COc1ccccc1-c1c(C)oc2cc(OC(=O)c3ccco3)ccc2c1=O | 68.3* | . | -1.3 | . | . | .
COc1cccc(C2C(C(=O)c3cccs3)=C(O)C(=O)N2CCCn2ccnc2)c1OC (stereo unspecified) | 32.4* | 1.01 | -1.4 | -10.5 | 2.7 | -2.0
Cc1cccc(-c2noc(CN(C(=O)c3c(-c4ccccc4Cl)noc3C)C(C)C)n2)c1 | -7.9 | 1.05 | -0.1 | 59.0* | 2.2 | -15.0
CN1CC=C2C(C#N)=C(N)C(C#N)(C#N)C(c3cccc(Cl)c3Cl)C2C1 (stereo unspecified) | -3.6 | 2.73* | -7.7 | ? | 17.3 | ?
CN1CCN(c2ccccc2NS(=O)(=O)c2ccc3c(c2)CCN3C(=O)C2CCC2)CC1 | 0.6 | 1.08 | -4.4 | 15.0 | 0.8 | -5.0
CCCSc1nc(N)c(C#N)c(-c2ccc(C)cc2)c1C#N | -3.4 | 1.12 | 3.4 | -34.0 | 1.1 | 10.0
COCCCN1C(=O)C(O)=C(C(C)=O)C1c1ccccn1 (stereo unspecified) | 7.1 | 1.03 | -2.9 | 2.0 | 2.6 | -2.5
O=C(c1ccco1)c1nnn(Cc2ccccc2)c1-c1ccccc1 | -2.0 | 1.05 | 3.3 | 3.5 | 3.5 | -6.0
CCCN1CC=C2C(C#N)=C(N)C(C#N)(C#N)C(c3cccc(OC)c3OC)C2C1 (stereo unspecified) | -0.8 | 2.13 | -8.5 | ? | 0.1 | ?
CC1(C)OC(=O)N(Cc2ccco2)C1(C)O (stereo unspecified) | -1.3 | 1.12 | -4.3 | -2.0 | 0.9 | -3.0
CCN1C(=O)/C(=C2\SC(=S)N(CCCOC)C2=O)c2ccccc21 | 22.9 | . | 32.8* | . | . | .
COc1ccc(-c2nc(CSCC(=O)N3CCN(C4CCCCC4)CC3)c(C)o2)cc1OC | -3.6 | 1.07 | -0.9 | -9.0 | -1.0 | 2.0
